In PubChem BioAssay one finds composite z-score and z-score data, which are given here for six molecules.

Several values for one entry are separate records, joined by “and”; a condition that tells them apart may be missing. Equal entries are not always repeated. Activity calls are given as the source filed them.

The subject of assay [1] is Plasmodium falciparum Sir2 (PF13_0152, Sir2A). In words: pfSir2 binders on small-molecule microarrays, primary screen, biochemical, small-molecule microarray, 635 nm fluorescence (AID 1098).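 Also: score merges spot fluorescence intensity with its signal-to-noise ratio.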 As to conditions: small-molecule microarray binding, fluorescence 635 nm; higher = more signal.
Assay [2] in a line: small-molecule microarray binders of probe aDKK1, primary screen, biochemical, biotinylated probe, 635/667 nm fluorescence (AID 1099).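 Also: score merges 667nm spot fluorescence with signal to noise across triplicate slides.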 Conditions: higher = more signal.
The nature of assay [3]: small-molecule microarray binders of probe aCHRDL2, primary screen, biochemical, biotinylated probe, 635/667 nm fluorescence (AID 1100). As to conditions: higher = more signal.
Assay [4] can be described thus: splicing luciferase reporter signal modulators, primary screen, spliceosome inhibition project, cell-based, HEK293, splice +/- reporter (AID 1101).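 Also: HEK293 cells carrying a splicing-competent luciferase reporter gene; test concentration not given here.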 As to conditions: luminescence, 24 h, higher = more signal, called active from +8 up or from −8 down.
Assay [5] concerns the target Fibroblast growth factor 10 (Homo sapiens) (UniProt O15520). In words: FGF10 binders on small-molecule microarrays, primary screen, biochemical, small-molecule microarray, 635 nm fluorescence (AID 1102). As to conditions: FGF10 binding, fluorescence 635 nm, higher = more signal.
Assay [6] has as its system glycogen synthase kinase-3 (GSK3A per assay name; protocol says GSK3B). In words: GSK3 binders on small-molecule microarrays, primary screen, biochemical, small-molecule microarray, 635 nm fluorescence, GSK3A (AID 1103). Also: the record names both GSK3A and GSK3B. As to conditions: small-molecule microarray binding, fluorescence 635 nm; higher = more signal.
Assay [7] addresses Epidermal growth factor receptor (Homo sapiens) (UniProt P00533). In words: EGFR binders on small-molecule microarrays, primary screen, biochemical, small-molecule microarray, 635 nm fluorescence (AID 1104).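 Also: score merges 667 nm emission intensity with spot signal to noise over triplicate slides.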 As to conditions: EGFR binding, higher = more signal.
Assay [8] deals with Follistatin-related protein 3 (Homo sapiens) (UniProt O95633). In words: FSTL3 binders on small-molecule microarrays, primary screen, biochemical, small-molecule microarray, 635 nm fluorescence (AID 1105).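 Also: score merges emission near 667 nm and signal to noise per printed spot across three slides.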 Conditions: FSTL3 binding, higher = more signal.
Sequence of Follistatin-related protein 3 (Homo sapiens) (O95633 whole entry, looked up): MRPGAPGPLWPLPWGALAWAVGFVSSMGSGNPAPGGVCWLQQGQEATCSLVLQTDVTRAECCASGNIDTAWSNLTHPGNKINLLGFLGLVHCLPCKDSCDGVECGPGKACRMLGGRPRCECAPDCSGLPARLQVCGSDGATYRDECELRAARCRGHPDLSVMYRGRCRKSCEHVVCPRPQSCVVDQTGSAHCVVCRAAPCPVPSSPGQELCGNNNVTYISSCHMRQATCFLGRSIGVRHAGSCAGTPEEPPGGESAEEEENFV
For assay [9], the target named is Dickkopf-related protein 1 (Homo sapiens) (UniProt O94907). Kind of assay: DKK1 binders on small-molecule microarrays, primary screen, biochemical, small-molecule microarray, 635 nm fluorescence scan (AID 1106).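 Also: score merges emission near 667 nm with signal to noise over three replicate slides.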 As to conditions: DKK1 binding, higher = more signal.
Sequence of Dickkopf-related protein 1 (Homo sapiens) (O94907 whole entry, looked up): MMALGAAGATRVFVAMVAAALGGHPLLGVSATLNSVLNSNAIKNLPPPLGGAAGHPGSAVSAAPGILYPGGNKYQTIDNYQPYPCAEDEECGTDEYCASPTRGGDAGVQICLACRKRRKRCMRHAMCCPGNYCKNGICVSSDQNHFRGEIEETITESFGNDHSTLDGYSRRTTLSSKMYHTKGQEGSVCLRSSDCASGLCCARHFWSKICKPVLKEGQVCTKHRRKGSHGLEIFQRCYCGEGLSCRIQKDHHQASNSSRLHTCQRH
The test system of assay [10] is Inhibin beta A chain (activin A). In words: INHBA (activin A) binders on microarrays, primary screen, biochemical, small-molecule microarray, 635 nm fluorescence scan (AID 1107).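 Also: mouse activin A protein probed at 4.33 µg/mL on printed slides; score merges bound-protein fluorescence near 667 nm with spot signal-to-noise.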 Conditions: small-molecule microarray binding, higher = more signal.
Assay [11] deals with Human papillomavirus type 1a protein E7 (residues 44-93). Kind of assay: HPV1a E7 fragment binders on microarrays, primary screen, biochemical, small-molecule microarray, residues 44-93, 635 nm fluorescence (AID 1108).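 Also: E7 fragment applied at 1 µg/mL in TBST for 1 h at 4 C; score combines spot fluorescence with its signal to noise ratio.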 As to conditions: small-molecule microarray binding, fluorescence 635 nm; higher = more signal.
Assay [12] is described as follows: modulators of HCV replicon luciferase signal, primary screen, HCV replication inhibitor project, Huh7 cells, luciferase reporter (AID 1109).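 Also: huh7 hepatoma cells harbouring a luciferase neomycin HCV replicon reporter; luciferase luminescence as measure of HCV replicon replication; test concentration not given here.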 Conditions: 48 h, higher = more signal.
Assay [13] has as its target Left-right determination factor 2 (Homo sapiens) (UniProt O00292). Kind of assay: LEFTY2 binders on small-molecule microarrays, primary screen, biochemical, small-molecule microarray, 635 nm fluorescence scan (AID 1110). As to conditions: LEFTY2 binding, higher = more signal.
Assay [14] addresses Calmodulin-1 (Homo sapiens) (UniProt P0DP23). In words: CALM1 binders on microarrays, EGTA buffer, profiling panel, biochemical, small-molecule microarray, Cy5-labelled CALM1 (AID 1111).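 Also: labelled calmodulin applied in Tris saline Tween buffer holding calcium plus EGTA and DTT.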 Conditions: Cy5-CALM1 binding fluorescence, higher = more signal.
Assay [15] has the same target. Kind of assay: calcium-bound CALM1 binders on microarrays, profiling panel, artefact control for SMM control-protein annotation, biochemical, small-molecule microarray, Cy5-labelled CALM1, plus calcium (AID 1112).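 Also: score merges spot fluorescence with signal to noise from triplicate slides.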 As to conditions: Cy5-CALM1 binding fluorescence, higher = more signal.
Assay [16] in a line: small-molecule microarray binders of probe aWnt5a, primary screen, biochemical, biotinylated probe, 635/667 nm fluorescence (AID 1113).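 Also: score merges 667 nm fluorescence intensity with signal-to-noise per printed feature.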 As to conditions: higher = more signal.
Assay [17] in a line: small-molecule microarray binders of probe aShh, primary screen, biochemical, biotinylated probe, 635/667 nm fluorescence (AID 1114).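 Also: probe is biotin-labelled aShh protein from a stem cell growth factor screen; measures binding of labelled protein to compounds printed on the slide; score merges feature fluorescence at 667 nm with signal-to-noise.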 Conditions: higher = more signal.
The nature of assay [18]: small-molecule microarray binders of probe aNog, primary screen, biochemical, biotinylated probe, 635/667 nm fluorescence (AID 1115).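 Also: probe is biotinylated aNog protein used at 0.15 µg/mL for 1 h at 4 C; z-score combines 667 nm fluorescence of each spot with its signal to noise.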 As to conditions: higher = more signal.
Assay [19] deals with Torsin-1A-interacting protein 1 (Homo sapiens) (UniProt Q5JTV8). Kind of assay: LAP1 binders from COS7 cell lysate, primary screen, small-molecule microarray, 635/667 nm fluorescence (AID 1116). As to conditions: COS7-hLAP1 lysate binding, 635 nm fluorescence, higher = more signal.
Sequence of Torsin-1A-interacting protein 1 (Homo sapiens) (Q5JTV8 whole entry, looked up): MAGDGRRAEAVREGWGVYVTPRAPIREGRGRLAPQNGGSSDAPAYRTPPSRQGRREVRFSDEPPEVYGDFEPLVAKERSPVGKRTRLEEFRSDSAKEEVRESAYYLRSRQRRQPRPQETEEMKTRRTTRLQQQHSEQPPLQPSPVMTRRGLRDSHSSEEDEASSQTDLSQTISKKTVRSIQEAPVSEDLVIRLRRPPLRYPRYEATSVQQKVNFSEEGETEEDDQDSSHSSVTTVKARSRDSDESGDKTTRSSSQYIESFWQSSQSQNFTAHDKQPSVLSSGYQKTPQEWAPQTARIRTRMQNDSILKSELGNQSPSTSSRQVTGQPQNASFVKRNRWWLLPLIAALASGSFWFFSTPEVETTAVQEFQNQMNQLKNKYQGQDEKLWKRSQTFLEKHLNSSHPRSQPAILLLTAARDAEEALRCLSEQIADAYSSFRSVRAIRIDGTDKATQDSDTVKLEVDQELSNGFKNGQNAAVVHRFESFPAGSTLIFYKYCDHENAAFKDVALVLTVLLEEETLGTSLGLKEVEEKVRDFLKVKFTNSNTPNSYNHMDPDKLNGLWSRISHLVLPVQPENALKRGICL
Assay [20] has as its target Alpha-bungarotoxin (Bungarus multicinctus) (UniProt P60615). Kind of assay: alpha-bungarotoxin binders on microarray, profiling panel, artefact control for SMM control protein annotation, biochemical, small-molecule microarray, Alexa647 label, 635/667 nm fluorescence (AID 1117). As to conditions: alpha-BTX-A647 binding fluorescence, higher = more signal.

Sequence of Left-right determination factor 2 (Homo sapiens) (O00292 whole entry, looked up): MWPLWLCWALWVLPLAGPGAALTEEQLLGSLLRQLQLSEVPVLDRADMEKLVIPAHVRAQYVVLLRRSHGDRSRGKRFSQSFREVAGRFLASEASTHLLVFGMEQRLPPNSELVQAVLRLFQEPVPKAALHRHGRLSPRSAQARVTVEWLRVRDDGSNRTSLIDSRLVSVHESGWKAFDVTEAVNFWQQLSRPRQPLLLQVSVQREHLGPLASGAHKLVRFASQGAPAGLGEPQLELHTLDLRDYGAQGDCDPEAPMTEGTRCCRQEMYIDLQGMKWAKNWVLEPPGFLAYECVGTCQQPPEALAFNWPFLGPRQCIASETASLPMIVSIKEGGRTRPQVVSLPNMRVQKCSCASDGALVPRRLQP
Sequence of Epidermal growth factor receptor (Homo sapiens) (P00533 whole entry, looked up): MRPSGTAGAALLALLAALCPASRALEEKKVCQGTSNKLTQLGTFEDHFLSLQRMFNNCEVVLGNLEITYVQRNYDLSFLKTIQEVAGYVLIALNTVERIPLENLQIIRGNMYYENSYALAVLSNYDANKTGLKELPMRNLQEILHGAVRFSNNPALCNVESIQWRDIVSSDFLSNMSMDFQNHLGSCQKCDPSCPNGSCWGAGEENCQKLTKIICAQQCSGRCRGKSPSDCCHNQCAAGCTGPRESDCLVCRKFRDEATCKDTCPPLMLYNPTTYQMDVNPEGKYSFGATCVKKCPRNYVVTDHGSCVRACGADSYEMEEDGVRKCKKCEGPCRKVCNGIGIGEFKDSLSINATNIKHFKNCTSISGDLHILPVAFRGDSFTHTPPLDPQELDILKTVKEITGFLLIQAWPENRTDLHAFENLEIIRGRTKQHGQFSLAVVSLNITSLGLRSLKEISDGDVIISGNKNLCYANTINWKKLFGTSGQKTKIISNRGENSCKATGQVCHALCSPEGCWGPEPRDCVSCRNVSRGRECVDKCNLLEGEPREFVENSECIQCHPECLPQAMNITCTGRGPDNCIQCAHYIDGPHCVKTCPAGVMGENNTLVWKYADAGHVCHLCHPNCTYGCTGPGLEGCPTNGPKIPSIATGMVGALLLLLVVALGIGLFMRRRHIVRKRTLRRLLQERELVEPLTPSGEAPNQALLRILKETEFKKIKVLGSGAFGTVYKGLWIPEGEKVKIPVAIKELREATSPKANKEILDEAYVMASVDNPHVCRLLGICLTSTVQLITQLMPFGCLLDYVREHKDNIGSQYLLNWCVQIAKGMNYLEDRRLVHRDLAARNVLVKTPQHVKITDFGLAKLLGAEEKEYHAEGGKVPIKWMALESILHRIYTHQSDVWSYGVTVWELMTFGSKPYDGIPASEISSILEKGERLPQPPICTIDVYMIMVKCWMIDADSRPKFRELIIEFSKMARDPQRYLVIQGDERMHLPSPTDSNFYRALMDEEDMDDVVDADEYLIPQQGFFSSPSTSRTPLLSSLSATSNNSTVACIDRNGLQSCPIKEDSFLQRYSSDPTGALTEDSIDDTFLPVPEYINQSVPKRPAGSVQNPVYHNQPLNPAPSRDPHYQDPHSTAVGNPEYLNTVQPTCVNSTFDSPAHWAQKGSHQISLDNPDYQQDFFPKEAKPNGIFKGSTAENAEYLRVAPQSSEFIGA
Sequence of Fibroblast growth factor 10 (Homo sapiens) (O15520 whole entry, looked up): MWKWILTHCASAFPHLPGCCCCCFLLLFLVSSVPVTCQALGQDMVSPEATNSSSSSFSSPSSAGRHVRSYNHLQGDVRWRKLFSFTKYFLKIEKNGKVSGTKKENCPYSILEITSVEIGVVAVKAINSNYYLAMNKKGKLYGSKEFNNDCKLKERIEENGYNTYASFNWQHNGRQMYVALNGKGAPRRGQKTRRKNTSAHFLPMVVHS
Sequence of Alpha-bungarotoxin (Bungarus multicinctus) (P60615 whole entry, looked up): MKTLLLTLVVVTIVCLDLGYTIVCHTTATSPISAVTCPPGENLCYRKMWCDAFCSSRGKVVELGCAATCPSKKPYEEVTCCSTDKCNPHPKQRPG

As for `CCOC(=O)c1ccc(NC(=O)O[C@H]2[C@H](OC(=O)Nc3ccccc3)[C@@H](OC(=O)Nc3ccccc3)[C@@H](OC)O[C@@H]2CO)cc1`, the composite z-score in assay [1] is 1.54 and 1.64; in assay [2], 1; in [3], 0.861 and 0.911; in assay [5] it was 1.13 and 1.42; in assay [6], 1.24 and 1.34; in [7], 0.329 and 0.0234. The composite z-score was 1.34 and 1.42 in assay [8]; 0.414 and 0.17 in assay [9]; 0.375 and 0.563 in [10]; 0.249 and 1.18 in assay [11]; 0.772 and 0.53 in [13]; 2.04 and 1.81 in assay [14]. Also, the composite z-score in assay [15] is 0.114 and -0.0271; in assay [16], 0.0618 and 0.199; in assay [17] it was 0.613 and 0.204; in assay [18], 1.32 and 0.386; in assay [19], 1.2 and 1.5; in assay [20], 2.04 and 1.85. In addition, the z-score in assay [4] is 1.59 (inactive) and -0.984 (inactive); in assay [12], -3.3 and -1.82.
`COC(=O)C1=C(C)N(Cc2ccccc2)C2=C(C(C)=O)C[C@@](O)(C(=O)OC)C(=O)N2[C@@H]1c1ccccc1`: the composite z-score was 1.58 and 0.326 in [1]; -0.301 and -0.205 in assay [2]; -0.764 and -0.229 in [3]; 0.988 and 0.0571 in assay [5]; 0.74 and -0.0162 in [6]; 0.381 and 0.348 in assay [7]. Besides, the composite z-score in [8] was 0.869 and 0.521; in assay [9], 0.801 and 0.478; in assay [10], 0.522 and 1.28; in [11], 0.594 and -0.54; in assay [13], 0.85 and 0.187; in [14], -1 and -0.501. Besides, the composite z-score was -1.13 and -0.338 in [15]; -0.0512 and -0.18 in [16]; 0.0465 and 0.0121 in [17]; 0.127 and -0.247 in [18]; 0.974 and -0.069 in [19]; -0.634 and 0.42 in assay [20]. Further, the z-score in assay [4] was -0.805 (inactive) and -0.873 (inactive); in assay [12], -0.347 and 1.11.
For the molecule `CCCNC(=O)OC[C@H]1O[C@H](CCON=C(C)CCC(=O)OC[C@H]2O[C@H](C#Cc3ccccc3)C=C[C@@H]2Oc2ccc(C)cc2)C=C[C@@H]1Oc1ccc(OC)cc1`, the composite z-score was 0.352 in assay [1]; -0.193 in assay [2]; -0.148 in [3]; -0.397 in assay [5]; -0.952 in assay [6]; -0.501 in [7]. Also, the composite z-score is -0.637 in assay [8]; -0.121 in assay [9]; 0.711 in assay [10]; -1.27 in assay [11]; 0.272 in assay [13]; -0.309 in assay [14]. Besides, the composite z-score in assay [15] is -0.465; in assay [16] it was -0.258; in [17], -0.174; in [18] it was -0.332; in assay [19], -0.492; in [20] it was 0.0642. Besides, the z-score was -0.301 (inactive) in assay [4] and -0.564 in [12].
With `Cc1ccc(S(=O)(=O)OC[C@@H]2CN3[C@@H](CC[C@@H](C)[C@@H]3c3ccc(Br)cc3)C(=O)O2)cc1`, the composite z-score in [1] was 0.257 and 0.321; in assay [2], 0.151 and 0.128; in assay [3], -0.234 and -0.289; in assay [5] it was 0.0993 and 0.625; in [6], 0.0442 and 0.372; in [7], 0.352 and 0.49. The composite z-score in [8] was 0.0546 and 0.262; in assay [9], 0.235 and 0.46; in assay [10] it was 0.758 and 0.354; in [11] it was 0.574 and 0.644; in assay [13] it was 0.57 and 0.483; in assay [14] it was 0.192 and 0.679. Moreover, the composite z-score in [15] is 0.2 and -0.302; in [16] it was -0.0704 and 0.0194; in [17] it was -0.237 and -0.16; in assay [18], -0.172 and -0.0898; in assay [19] it was 0.301 and 0.359; in assay [20], 0.153 and 0.448. For the same molecule, the z-score in [4] was 0.479 (inactive) and 0.402 (inactive); in [12], -0.796 and -0.729.
On to `O=C1C[C@]2(c3ccc([N+](=O)[O-])cc3)C(=O)N(Cc3ccccc3)c3cc(CO)ccc3[C@H]2N1C1CCCCC1`, for which the composite z-score in assay [1] was -0.179 and 0.678; in assay [2], -0.153 and 1.26; in [3], -0.0948 and 0.78; in assay [5], -0.225 and 0.994; in [6], 1.11 and -0.148; in assay [7], 0.079 and 0.291. The composite z-score in assay [8] is 0.413 and -0.017; in assay [9] it was -0.0921 and 0.434; in [10], 0.4 and 0.359; in assay [11] it was 0.986 and 0.622; in [13] it was -1.1 and 0.586; in assay [14], -0.135 and 1.19. The composite z-score was -0.195 and 0.163 in [15]; -0.0546 and -0.0556 in [16]; 0.0611 and 0.393 in assay [17]; -0.262 and 0.344 in assay [18]; 0.395 and -0.136 in assay [19]; 0.0277 and -0.0515 in assay [20]. The z-score in [4] was 0.0261 (inactive) and -0.478 (inactive); in assay [12], -0.107 and -2.97.
With `CC(CO)N1C(=O)[C@@H]2C3C(=O)OCCC=C[C@H]3OC23C=CCN(Cn2nnc4ccccc42)C(=O)[C@@H]13` (stereo not given in full), the composite z-score was 1.07 and 1.47 in assay [1]; -0.26 and -0.125 in assay [2]; 0.683 and 0.303 in assay [3]; -0.914 and 0.715 in assay [5]; -1.38 and -0.212 in [6]; -1.56 and -0.105 in assay [7]. The composite z-score in assay [8] was -1.68 and -0.219; in assay [9] it was -2.03 and -0.18; in assay [10] it was -0.785 and 0.234; in [11], -0.394 and 0.27; in assay [13], -0.985 and -0.403; in assay [14], -0.184 and -0.298. Further, the composite z-score in [15] is 0.73 and -0.573; in assay [16], -0.25 and 0.0431; in assay [17], -0.474 and 0.0062; in assay [18], -0.0103 and -0.142; in assay [19], -0.393 and 0.0141; in [20], -0.652 and -0.332. For the same molecule, the z-score in assay [4] is -0.0985 (inactive) and 0.148 (inactive); in assay [12], -1.03 and 0.0704.
